PubChem BioAssay (NCATS)
“And” between values parts separate entries of the source, which are not always exact repeats. Equal entries are not always repeated. Inconclusive results are not listed. Values without a mark were called inactive. The source made the active and inactive calls. Calls come from the whole dose curve; as a rule, active = well fitted activation curve with a large enough effect; inconclusive = small, poorly fitted or top-dose-only effect; inactive = no such curve, though single readings can be large or run the other way.

molecular target: Cellular tumor antigen p53 (Homo sapiens) (UniProt P04637); assay: Primary qHTS for small molecule compounds that upregulate eGFP-tagged delta133p53alpha (in N-terminal) cells. (AID 2060322); conditions: NCI-H358 eGFP-delta133p53alpha fluorescence, 24 h; activation: active compounds read high; note: nearly all actives have a fitted effect of over 75% in size;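 for activation: series mostly up to about 56 µM; 0% = DMSO vehicle and 100% = reference activator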
Procedure, shortened: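 NCI-H358 cells pre-induced 24 h with 10 ng/ml doxycycline for eGFP-delta133p53alpha, plated dox-free and exposed 24 h at 37C to titrated compounds. Fixed, Hoechst-stained; gated GFP peak intensity by laser scanning cytometry, normalized to DMSO (0%) and 57.5 uM 5-azacytidine (100%).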
Potency is the fitted concentration of half-maximal effect.

Cellular tumor antigen p53 (Homo sapiens), sequence (P04637 whole entry, looked up): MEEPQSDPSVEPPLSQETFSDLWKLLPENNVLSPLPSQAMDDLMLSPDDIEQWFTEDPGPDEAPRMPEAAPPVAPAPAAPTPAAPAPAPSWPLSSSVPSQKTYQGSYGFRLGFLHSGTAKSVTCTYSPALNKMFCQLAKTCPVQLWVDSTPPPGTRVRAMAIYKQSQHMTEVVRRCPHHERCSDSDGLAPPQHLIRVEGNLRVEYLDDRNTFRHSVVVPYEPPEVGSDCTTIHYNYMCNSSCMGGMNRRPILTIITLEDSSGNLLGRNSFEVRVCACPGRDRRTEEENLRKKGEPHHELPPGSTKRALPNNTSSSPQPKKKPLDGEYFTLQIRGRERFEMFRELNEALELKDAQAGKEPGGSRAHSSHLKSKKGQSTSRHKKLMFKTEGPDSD

Going from `Cc1c(C)n(Cc2ccccc2)c2ccc(C(=O)OCCN(C)C)cc12` to `CCN(CCCCOC(=O)c1ccc(OC)c(OC)c1)C(C)Cc1ccc(OC)cc1` (stereo not given), the activation falls from -0.837% to -6.69%.

Going from `CN(CC=CC#CC(C)(C)C)Cc1cccc2ccccc12` to `NCc1ccccc1Sc1ccccc1CO`, the activation falls from 36.7% to 15.3%.

First: CNC(=O)c1cnn(-c2nc(N)c3ncn([C@@H]4O[C@H](CO)[C@@H](O)[C@H]4O)c3n2)c1
Second: Nc1nc(=O)n([C@@H]2O[C@H](CO)[C@@H](O)[C@@H]2F)cc1I
The activation of the first is higher: -18.4% for the first, -22% for the second.

First: O=C1NC(=O)C(=Cc2ccc3c(c2)OC(F)(F)O3)S1
Second: CC(C)c1cc2c(c(O)c1O)[C@@]13CCCC(C)(C)[C@@H]1[C@H](OC3=O)C2=O
The activation of the first is higher: 27.2% for the first, 0% for the second.

Going from `CN(C)[C@@H]1C(=O)C(C(=O)NCN2CCCC2)=C(O)[C@@]2(O)C(=O)C3=C(O)c4c(O)cccc4[C@@](C)(O)C3C[C@@H]12` (stereo not given in full) to `C[C@]12CCC(=O)C=C1CC[C@@H]1[C@@H]2[C@@H](O)C[C@@]2(C)[C@H]1CC[C@]2(O)C(=O)COC(=O)CCC(=O)O`, the activation rises from -13% to 1.69%.

Going from `Cc1cccc(N(C)C(=S)Oc2ccc3c(c2)C2CCC3C2)c1` (stereo not given) to `O=C1C(=O)c2ccccc2C(O)=C1C1CCC(c2ccc(Cl)cc2)CC1` (stereo not given), the activation falls from -15.1% to -33.3%.

First: Oc1ccccc1-c1nnco1
Second: c1ccc2occc2c1
The activation of the first is lower: -23.2% for the first, -5.08% for the second.

First: NC[C@H]1O[C@H](O[C@H]2[C@H](O)[C@@H](O[C@H]3O[C@H](CO)[C@@H](O)[C@H](N)[C@H]3O)[C@H](N)C[C@@H]2N)[C@H](N)[C@@H](O)[C@@H]1O
Second: CC1(C)O[C@H]2C[C@@H]3[C@H]4CCC5=CC(=O)C=C[C@]5(C)[C@@]4(F)[C@@H](O)C[C@]3(C)[C@]2(C(=O)CO)O1
The activation of the first is lower: -10.7% for the first, 8.11% for the second.

Going from `Cc1cc(O)c2c(O)c3c(O)cccc3cc2c1` to `CSc1nc2cc(Oc3cccc(Cl)c3Cl)c(Cl)cc2[nH]1`, the activation falls from 0.837% to -40.2%.

Compared with `C=C1C[C@H]2[C@@H]3C=C(C)C4=CC(=O)CC[C@]4(C)[C@H]3CC[C@]2(C)[C@@]1(OC(C)=O)C(C)=O`, `C#C[C@]1(O)CC[C@H]2[C@@H]3CCC4=CC(=O)CC[C@@H]4[C@H]3CC[C@@]21C` is higher in activation: -0.837% for the first, 7.34% for the second.

Compared with `CN1[C@@H]2CC[C@H]1CC(OC(=O)C(O)c1ccccc1)C2` (stereo not given in full), `Cc1c(I)c(=O)n(-c2ccccc2)n1C` is lower in activation: 5.08% for the first, -10.7% for the second.

Going from `CC(C)=C(C#N)C(=O)N1CCCN(c2cc(NCCC(=O)O)nc(-c3ccccn3)n2)CC1` to `NC(=O)C1(N2CCCCC2)CCN(CCCC(=O)c2ccc(F)cc2)CC1`, the activation rises from 3.35% to 14.2%.

Going from `CCOc1ccc(NC(C)=O)cc1` to `CC(C)(C)NCC(O)COc1ccc(NC(=O)NC2CCCCC2)cc1` (stereo not given), the activation falls from 7.53% to 5.08%.

Compared with `CC(Oc1c(Cl)cccc1Cl)C1=NCCN1` (stereo not given), `CCCCc1nc(Cl)c(CO)n1Cc1ccc(-c2ccccc2-c2nn[nH]n2)cc1` is lower in activation: 3.35% for the first, -19.2% for the second.

Going from `O=S(=O)(N=Cc1c(O)ccc2ccccc12)c1cccs1` to `Cc1ccc(/C=N/n2c(-c3ccccc3)csc2=S)cc1`, the activation rises from 11.3% to 24.3%.

First: C=CCNc1nc(NCC=C)nc(N2CCN(C(c3ccc(F)cc3)c3ccc(F)cc3)CC2)n1
Second: CC(=O)Oc1ccc(C2(c3ccc(OC(C)=O)cc3)C(=O)Nc3ccccc32)cc1
The activation of the first is higher: -14.2% for the first, -31.1% for the second.

Going from `Cc1cccn2c(=O)c(-c3nnn[nH]3)cnc12` to `COc1cc(NS(=O)(=O)c2ccc(N)cc2)ncn1`, the activation rises from -7.34% to -5.86%.

Compared with `COc1cc(C(=O)NC2CCCNC2)cc(OC)c1OC` (stereo not given), `Nc1ccc(C(=O)O)cc1` is lower in activation: -3.95% for the first, -29.9% for the second.

For `Cc1cccc(C)c1OCC(=O)N[C@@H](Cc1ccccc1)[C@@H](O)C[C@H](Cc1ccccc1)NC(=O)[C@H](C(C)C)N1CCCNC1=O`, the activation was -5.4% and 28.8%.
With `N[C@@H](C(=O)N[C@@H]1C(=O)N2C(C(=O)O)=C(Cl)CS[C@H]12)c1ccccc1` the activation was -19.2% and 26.9%.

`CS[C@H]1SC[C@@H]2C(=O)N(C)[C@H](C(C)C)C(=O)OC[C@H](NC(=O)c3cnc4ccccc4n3)C(=O)N[C@H](C)C(=O)N(C)[C@@H]1C(=O)N(C)[C@H](C(C)C)C(=O)OC[C@H](NC(=O)c1cnc3ccccc3n1)C(=O)N[C@H](C)C(=O)N2C` was tested, and the Potency was 0.0343 µM (active).
With `CN(C)C(=S)SC(=S)N(C)C` the Potency was 21.9 µM (active).
